From ChEMBL document CHEMBL4513216, “Probing the Open Global Health Chemical Diversity Library for Multistage-Active Starting Points for Next-Generation Antimalarials” (ACS Infect Dis, 2020) come the findings set out here.

Molecules are shown by their SMILES. The campaign covered roughly 68,000 compounds. About 2,700 (4%) showed an effect of 50% or more. Many of the other results were omitted from the sample, so strong results are more common in it than they were.

The assay relates to Plasmodium berghei. Kind of assay: Screen against P. berghei liver stage (PbLuc), transformed with Luciferase, at 2uM. Format: functional, HepG2. As to conditions: tested at 2 uM.
Consider `CCOc1cccc2c1OCC(C(=O)NS(=O)(=O)c1cncc(Br)c1)=C2`, for which the INHIBITION is reported as 51.94%. On to `CN1CCC2(CCN(C(=O)c3ccccc3)CC2)C1`, for which the INHIBITION was determined as 39.18%. Regarding `COCCN1CCC2(CCN(c3ncccn3)CC2)C1=O`, the INHIBITION came out at 0.2%. Next, `COCC(NC(=O)c1ccc[nH]1)c1cccc(C(F)(F)F)c1` (centres undefined): 11.28%; `CCc1ccc2c(c1)C(CCNC(=O)CCc1ccsc1)C(=O)N2` (centres undefined): 57.16%; `Cc1noc(C)c1CCC(=O)Nc1ccn(C)n1`: -7.68%. As for `O=C(c1cccc(S(=O)(=O)NCCc2ccccn2)c1)N1CCOCC1`, the figure is 6.84%.

Regarding `CC(C)(C)c1cn(C2CCN(C(=O)c3cncnc3)CC2)nn1`, the INHIBITION was 40.83%. As for `COCCOc1ncccc1C(=O)N1CCCCC1c1nccs1` (centres undefined), the INHIBITION turned out to be -10.05%.

As for `O=C([C@H]1CCCO1)N1CCc2ncnc(NC3CC3)c2CC1`, the INHIBITION is -15.36%.

Consider `CN(C)CCN1CCN(Cc2cccs2)Cc2cccnc21`, for which the INHIBITION worked out at 31.96%.

Turning to `O=C(NC1CCC1)c1n[nH]c2c1CNCC2`, the INHIBITION was found to be -29.3%. Consider `CN(Cc1ncc(C(C)(C)C)o1)C1CCCN(c2cccnn2)C1` (centres undefined), for which the INHIBITION is listed as 51.21%. Turning to `COc1cc(C)ccc1S(=O)(=O)N1CC[C@](C)(O)[C@H](C)C1`, the INHIBITION stood at -11.41%. As for `c1ccc(CN2Cc3[nH]nc(COCC4CC4)c3C2)nc1`, the figure is 28.5%; as for `CC(C)c1cccc(-n2cc(O)c(C(N)=O)n2)c1`, 11.9%; as for `O=C(NCc1ccccc1OCC1CC1)C1CCOC1` (centres undefined), 14.82%. Turning to `Cc1noc([C@H]2C[C@H]3OCC[C@H]3N(C3CCC3)C2)n1`, the INHIBITION was 44.94%. Consider `O=C(c1ccccn1)N1C[C@H]2CC[C@@H](C1)N(C(=O)CCc1cccs1)C2`, for which the INHIBITION is -89.49%. Take `Cn1cc(N2C[C@@H]3CN(CC4CCOCC4)C[C@@H]3C2=O)cn1`: the INHIBITION was -1.69%. In the case of `O=C([C@H]1CCCN1)N1CC2(CCNCC2)c2cc(Cl)ccc21`, the INHIBITION is 0.57%. As for `CCc1noc(CS(=O)(=O)Cc2nc(Cc3ccccc3)no2)n1`, the figure is 34%; as for `CCOc1ccc(C(F)(F)F)cc1NC(=O)N1CCC(C(N)=O)CC1`, -3.17%.

As to `Cc1nc(C)c(CNCC2CCCn3ccnc32)s1` (centres undefined), the INHIBITION was 50.59%. For `O=C(CC1CC1)N1Cc2nccn2CC(COc2cccnc2)C1` (centres undefined), the INHIBITION is reported as 23.97%. As for `Cc1csc([C@@H]2C[C@H]3CN(c4ncc(F)cn4)C[C@H]3O2)n1`, the figure is 19.01%. As to `Cc1cc(C)cc(NC(=O)c2cnc(N3CCN(C)CC3)nc2C)c1`, the INHIBITION worked out at 19.84%.

Consider `CC(=O)Nc1cc(C2CC2)nn1-c1nc(C)c(C)c(=O)[nH]1`, for which the INHIBITION is on record as -8.91%. On to `Cc1ccccc1CC(=O)N[C@@H]1CCC[C@@H](N2CCNC(=O)C2)[C@@H]1O`, for which the INHIBITION was 29.06%.

`Cc1cc(C)c2c(c1)NC(=O)C2CC(=O)O` (centres undefined): the INHIBITION came to 33.22%. Take `CN(Cc1ccc(F)cc1)C(=O)Cn1nc(-c2ccc(F)cc2)oc1=O`: the INHIBITION is reported as -10.54%. For `CC(Cn1cc(Br)cn1)C(=O)Nc1ccc(Br)cn1` (centres undefined), the INHIBITION amounted to -84.37%.

As to `Cc1ccc(OCC2CCCN(Cc3ccc(CO)o3)C2)cc1` (centres undefined), the INHIBITION turned out to be 69.67%. Consider `CCCSCC(=O)N1CCC2(CC1)CC(c1ccccc1)CN(C)C2` (centres undefined), for which the INHIBITION was 33.16%. Turning to `O=C(CCc1n[nH]c2c1CCCC2)N1C[C@H]2CC[C@@H](C1)N(CC1CC1)C2`, the INHIBITION is 35.94%. Next, `CCc1cc(C(=O)N2CCc3nc4c(C)csc4c(=O)n3CC2)on1`: 51.32%. In the case of `CCC(C)Oc1ccc(CNCCc2c[nH]cn2)cc1Cl` (centres undefined), the INHIBITION is given as 12.15%. Next, `CCS(=O)(=O)c1ccc(N2CCC(N)CC2)cc1`: 67.9%; `COCCn1cc2c(n1)C(CNC(=O)c1cc(C)[nH]c1C)OCC2` (centres undefined): 60.14%; `CN1C(=O)C2(CCCN(C(=O)c3cccnc3O)C2)c2ccccc21` (centres undefined): -23.27%. On to `O=C(NCCNc1ncccn1)c1ccc(Br)cc1`, for which the INHIBITION was -68.24%.

Take `Cc1ccoc1C(=O)N1C[C@@H]2[C@@H](C1)OCC(=O)N2Cc1cccnc1`: the INHIBITION was -2.91%. Take `CNC(=O)C1CN(c2ccnc(C)n2)CCN1Cc1ccccc1` (centres undefined): the INHIBITION is -10.89%. As for `CS(=O)(=O)N1CC2(CCCN(CC3CC3)C2)Cc2ccccc21` (centres undefined), the figure is 34.09%. `Cc1ccc(CN(C)C(=O)CN2CCCC(Cn3cncn3)C2)cc1` (centres undefined): the INHIBITION was 10.4%.

Regarding `CSc1nccc(N2CCC(NCc3ccc4nsnc4c3)CC2)n1`, the INHIBITION is -60.25%. Next, `COCCNC(=O)Cn1c(C)cc2nc(SC)n(CC(C)C)c(=O)c21`: -24.15%; `O=C([C@H]1C[C@H]2OCC[C@H]2N(Cc2ccoc2)C1)N1CCCCO1`: 21.77%; `Cc1ccncc1CN1CCOCC1c1[nH]ncc1C` (centres undefined): 5.01%. `Cc1ccc(C(=O)NCCCNS(C)(=O)=O)cc1-n1cccc1`: the INHIBITION was determined as 54.49%. As for `CCCc1ccc2oc(C(=O)N3CCN(CCOC)CC3)c(C)c2c1`, the figure is -28.65%; as for `CCS(=O)(=O)c1cccc(C(=O)Nc2cccc3c2C(=O)N(C)C3=O)c1`, 13.01%; as for `COCc1nc(C2CC2)nn1-c1ccccc1Cl`, 72.05%. For `CN(C)C(=O)c1c[nH]nc1C1CCN(S(=O)(=O)c2cccc(Cl)c2)CC1`, the INHIBITION worked out at 13.02%. Next, `CCc1noc(CNCCn2cc(C)cn2)n1`: -24.75%; `O=C(Nc1cnc2n1CCCC2)c1cccc(-n2cnnc2)c1`: 50.91%; `CNS(=O)(=O)c1ccc(CNC(=O)NCC2CCCO2)cc1` (centres undefined): 39.32%. As for `Cc1cnn(CC2CCCN2C(=O)c2ccccc2-n2cnnn2)c1` (centres undefined), the figure is 21.39%. With `O=C1NCC2(CCCN(C(=O)c3ccc4c(c3)OCCO4)CC2)O1` (centres undefined), the INHIBITION is on record as 24.36%. For `O=C(NCc1ccccc1)c1nc2c(o1)CN(C(=O)c1cccnc1)C2`, the INHIBITION was determined as 36.75%. Consider `CC(C)n1ccnc1CN1CCOC(C)(C(=O)N2CCOCC2)C1` (centres undefined), for which the INHIBITION is on record as 13.58%. For `CCc1ccc(S(=O)(=O)Nc2ccncc2)s1`, the INHIBITION worked out at -13.03%. Next, `Cc1cnn(CCNCC(O)COc2ccc(F)cc2)c1` (centres undefined): -0.05%; `Cc1noc([C@H]2COC[C@H]3CN(C(=O)Cc4ccccc4F)C[C@H]32)n1`: 15.89%; `CN(C)C(=O)c1ccccc1NC(=O)N[C@@H]1c2ccccc2C[C@@H]1O`: 42.32%. As to `O=C1CCSCC(C(=O)N2CCCCC2)N1` (centres undefined), the INHIBITION is given as 39.58%. Regarding `COC(=O)CC(c1cccnc1)c1oc(C)cc(=O)c1O` (centres undefined), the INHIBITION is given as 24.02%. As for `CS(=O)(=O)N1CCCCC12CCCN(Cc1nccs1)C2` (centres undefined), the INHIBITION was -14.74%. Next, `O=C(C[C@@H]1COC[C@H]2CN(Cc3ccc(F)cc3)C[C@@H]12)N1CCOCC1`: 20.74%; `CCC(C)NC(=O)CCc1ccc(OCC(F)(F)F)c(OC)c1` (centres undefined): 51.94%; `CNC(=O)C1CN(C(=O)Cc2ccc(OC)cc2)Cc2cn(C)nc21` (centres undefined): 1.75%. Next, `Cc1cc(C2CCCN(Cc3cccnc3)C2)n[nH]1` (centres undefined): 30.82%; `Cc1ccc(-c2nc(CN3CCOC(Cn4cccn4)C3)co2)cc1` (centres undefined): 1.02%; `c1ccc2oc(N3CCC(c4nncn4C4CC4)CC3)nc2c1`: 15.02%. With `Cc1nc(N2CCCC2C(=O)NC(C)(C)CO)nc2ccccc12` (centres undefined), the INHIBITION was 26.49%. Turning to `Cc1cnn(C2CN(CC(=O)N(C)Cc3ccc(C)o3)C2)c1`, the INHIBITION is reported as 62.51%. Next, `CC(C)(C)c1nc(CN2CCCC(Cn3cncn3)C2)no1` (centres undefined): -64.16%. As for `O=C(c1cnc(-c2cnccn2)s1)N1CCCC(n2cccn2)C1` (centres undefined), the INHIBITION is given as 35.65%. `NC1CCc2c(ccc(=O)n2Cc2ccncc2)C1` (centres undefined): the INHIBITION came out at 55.11%.

As to `Cc1cc(-c2cccc(C(=O)O)c2)nc(C2CCN(C(C)C)CC2)n1`, the INHIBITION was 24.56%. Consider `CCC(NC(=O)c1cccc(N2CCCC2=O)c1)c1ccc(OC)cc1` (centres undefined), for which the INHIBITION is on record as 30.34%. As for `CN1CCS(=O)(=O)[C@@H]2CCN(C(=O)c3ccccc3)CC[C@@H]21`, the INHIBITION was determined as 71.83%. Regarding `CCOc1ncccc1CNCc1c(C(C)C)nn(C)c1N(C)C`, the INHIBITION turned out to be 74.35%. As for `Cc1noc(C2CCCN(C(=O)CCNc3ncccn3)C2)n1` (centres undefined), the figure is 31.78%; as for `CC(C)(C)OC(=O)NCC1CCCCN1Cc1cccnc1` (centres undefined), 24.05%.

In the case of `CCc1ccccc1CN1CCn2nc(CNC(C)=O)cc2C1`, the INHIBITION is reported as -31.66%.

For the compound `OCCn1nccc1C1CCN(CCOc2cccc(F)c2)CC1`, the INHIBITION is 53.98%. As for `CCn1cnnc1CNC(=O)c1cc(Cl)ccc1F`, the INHIBITION came out at 54.99%. `CCC(=O)N1CCCC1C(=O)N1CCC(Cc2ccc(F)cc2)CC1` (centres undefined): the INHIBITION was 69.52%. With `CN1CCc2nc(N(C)C)nc(N3CCC(O)CC3)c2C1`, the INHIBITION is recorded as 21.24%. Take `CCN(CC)C(=O)CCc1nc(-c2cnn3c(C)cc(C)nc23)no1`: the INHIBITION was determined as -23.48%.

On to `CCc1nnc2n1CCN(Cc1cc(Cl)c3c(c1)OCCCO3)C2`, for which the INHIBITION is -3.57%.

With `CCNC(=O)NC[C@H]1C[C@@H]2CCN1C[C@@H]2c1cc(-c2cccs2)nn1C`, the INHIBITION was 60.6%. As for `COc1ccc(C2=CCN(C(=O)C3CCS(=O)(=O)C3)CC2)cc1` (centres undefined), the figure is -7.13%; as for `N#Cc1cccc(CN2Cc3nccn3CC(CN3CCCC3)C2)c1` (centres undefined), 32.04%.

As for `NCc1cn(CC2CCCN(C(=O)NCCc3ccc(F)cc3)C2)nn1` (centres undefined), the INHIBITION was 62.51%. Take `CC(=O)N1CCN(Cc2ccc(F)cc2)CC2(CC(=O)N(C)C2)C1` (centres undefined): the INHIBITION was found to be 44.68%. Consider `Cc1cnc(N2CC3(CCN(Cc4cccnc4)C3)C2)nc1`, for which the INHIBITION was 9.53%.

For `CCCS(=O)(=O)N1CCC2(CC1)CC(=O)N(Cc1cc(F)cc(F)c1)C2`, the INHIBITION is on record as 8.76%. As for `COCc1nc(C2CC2)nn1-c1cccc(F)c1`, the figure is -1.57%. Take `O=C1NC2(CCN(Cc3ccccc3Cl)CC2)CC1c1ccccc1` (centres undefined): the INHIBITION stood at 5.92%. On to `Cc1ccccc1-c1noc(C2CC(C(C)C)=NO2)n1` (centres undefined), for which the INHIBITION is listed as -10.37%. As to `CC(C)CC(=O)N1CC[C@H]2N(C)CC[C@@]2(C(=O)Nc2ccccc2)CC1`, the INHIBITION worked out at 11.87%. Consider `O=C(NCC(=O)N1CCCC(n2cncn2)C1)OCc1ccccc1` (centres undefined), for which the INHIBITION is on record as 21.64%. On to `CN(C)CC1CN(c2ccc(C#N)cn2)CCO1` (centres undefined), for which the INHIBITION is on record as 54.85%. Take `Cc1nnsc1C(=O)NCc1nn(C)c2c1COCC2`: the INHIBITION worked out at -1.74%. For the compound `CN1CCOC(CNCc2csc(C3CCCC3)n2)C1` (centres undefined), the INHIBITION was 60.71%. Take `CCc1nc(CNC(C)Cn2cccn2)cs1` (centres undefined): the INHIBITION is listed as 55.7%. As for `CN(C)CC(=O)N1Cc2ncn(C)c2C(COCC2CCOCC2)C1` (centres undefined), the figure is 6.8%.
